Screening data: PubChem BioAssay, National Center for Advancing Translational Sciences (NCATS)
Nrf2 block = Nrf2 pathway inhibition. A549 ARE-Fluc reporter, luciferase luminescence, 18-24 h. Potency, µM (series often up to 46 µM), for the others: top-dose activity change, negative = inhibition, actives largely listed as inhibitors. 2.1% of 360,000 active. AID 504444; further: on the % scale 0 is the no-effect control and ±100 the full control effect; nearly all actives have a fitted effect of over 60% in size
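A549 ARE_Fluc cells (5000/well, 5% FBS OPTI-MEM) pre-incubated 2 h, then treated with compounds 18-24 h at 37C/5% CO2 in concentration-response. CellTiter-Fluor viability read first; BugLite luciferase luminescence after 15 min at room temperature gives Nrf2 activity.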
A549 viability = kills or reduces viability of A549 cells in Nrf2 counter-screen; A549 ARE-Fluc cells, CellTiter-Fluor viability, 18-24 h; Potency, µM (highest dose often 46 µM), without a hit: top-dose activity change, negative = cytotoxicity, hits mostly inhibitors; 0.16% of 390,000 active; further: on the % scale 0 is the no-effect control and ±100 the full control effect
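A549 ARE_Fluc cells in 5% FBS OPTI-MEM were exposed to compounds in concentration-response for 18-24 h at 37 deg C. Viability was read by CellTiter-Fluor fluorescence (Ex 405/Em 525) after 30 min, before the luciferase read.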
mIDH1 inhibitor = inhibitors of human mutant IDH1 R132H; O75874; 0.093% of 390,000 active; AID 602179; IDH1-R132H enzyme, NADPH consumption, diaphorase/resazurin fluorescence; Potency, µM (series often up to 76.6 µM), inactives show at the top dose activity change, negative = inhibition, usual class: inhibitors; further: on the % scale 0 is the no-effect control and ±100 the full control effect; nearly all actives have a fitted effect of over 65% in size
Target sequence (O75874 whole entry R132H, stated change not applied): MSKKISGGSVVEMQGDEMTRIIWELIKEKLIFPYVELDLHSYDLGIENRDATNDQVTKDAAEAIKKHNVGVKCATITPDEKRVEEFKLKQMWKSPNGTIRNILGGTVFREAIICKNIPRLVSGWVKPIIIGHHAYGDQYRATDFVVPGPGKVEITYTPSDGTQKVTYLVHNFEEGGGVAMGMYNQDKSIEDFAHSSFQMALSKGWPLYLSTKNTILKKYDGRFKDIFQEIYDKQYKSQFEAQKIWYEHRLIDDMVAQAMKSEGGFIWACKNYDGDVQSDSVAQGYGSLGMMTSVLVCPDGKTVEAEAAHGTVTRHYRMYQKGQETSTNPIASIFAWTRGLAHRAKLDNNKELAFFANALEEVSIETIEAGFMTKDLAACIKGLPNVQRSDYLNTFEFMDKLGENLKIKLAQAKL
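IDH1-R132H (0.5 ug/mL) preincubated 30 min with compound, then NADPH (0.016 mM) and alpha-KG (2 mM) added; 80 min at RT, pH 7.5. Remaining NADPH coupled via diaphorase/resazurin to fluorescence (540/590 nm); concentration-response curves normalized to no-enzyme control.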
ELG1 repair inh = blocks ELG1-dependent DNA repair in HEK293T cells; HEK293T ELG1-luciferase reporter, luminescence, 16 h; DNA damage induced by 5-fluorouridine; 2.3% of 330,000 active; Potency, µM (highest dose often 46.1 µM), for inactives: top-dose activity change, negative = inhibition, usual class: inhibitors; further: on the % scale 0 is the no-effect control and ±100 the full control effect; nearly all actives have a fitted effect of over 55% in size
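Quantitative HTS, concentration-response format. 2,000 cells/well co-treated with 5-fluorouridine and compound, 16 hr in 5% CO2 at 37 °C; ONE-Glo luminescence read after 30 min.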
Nrf2 ARE act = Nrf2 pathway activation | AREc32 ARE-luciferase reporter (MCF7-derived line), luminescence, 24 h | Potency, µM (titrated, usually from 46.1 µM), for inactives: at the top dose activation, most hits filed as activators | 0.31% of 410,000 active; further: % of control where 0% means no effect; nearly all actives have a fitted effect of over 65% in size
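For detection, Steady-Glo was added and plates sat 30 min at RT; before that, AREc32_Fluc cells grown overnight in OPTI-MEM/5% FBS had been treated with 23 nL compound for 24 hr at 37 deg C.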
Starred values were filed as active, the others as inactive; [ ] = remark or other dose. Hits are enriched below; roughly 3.8% of the tested compounds scored in any of these assays. The call rests on the fitted dose curve; in most records, active means well fitted curve in the direction sought with a large enough effect; inconclusive means small, poorly fitted or top-dose-only effect, or another doubt; inactive means no such curve, though single readings can be large; an effect the other way counts as inactive or inconclusive. Potency means the concentration at half of the fitted maximal effect.

What do the screens show for `CCCCn1c(N)c(N(CC)C(=O)c2ccc(-c3ccc(Cl)cc3)o2)c(=O)[nH]c1=O`?
Nrf2 block: 6.0%; A549 viability: 2.7%; mIDH1 inhibitor: -12.6%; ELG1 repair inh: 9.7%; Nrf2 ARE act: 0.1%

Results for COc1ccc(C(=O)Nc2ccc3oc(-c4cccnc4)nc3c2)cc1OC ?
Nrf2 block: 13µM*; A549 viability: -3.3%; mIDH1 inhibitor: 1.0%; ELG1 repair inh: inconclusive; Nrf2 ARE act: 0.1%

How did COc1ccc(CC(=O)Nc2nc(-c3cccc([N+](=O)[O-])c3)cs2)cc1 do in these assays?
Nrf2 block: -20.1%; A549 viability: 0.5%; mIDH1 inhibitor: 0.3%; ELG1 repair inh: inconclusive; Nrf2 ARE act: 0.4%

What do the screens show for `Cc1sc2nc(C3CC3)nc(N3CCN(S(=O)(=O)c4ccc(F)cc4)CC3)c2c1C`?
Nrf2 block: -18.7%; A549 viability: -5.2%; mIDH1 inhibitor: 2.8%; ELG1 repair inh: inconclusive; Nrf2 ARE act: 2.4%

Results for COc1ccc(C(=O)/C=C/c2ccc(O)cc2)c2c1CC(O)C(C)(C)O2 (stereo not drawn) ?
Nrf2 block: -1.9%; A549 viability: 6.3%; mIDH1 inhibitor: 25.3%; ELG1 repair inh: 23.1µM*; Nrf2 ARE act: 10.2%

How did Cc1cccc(CNC(=O)Cn2c(-c3cccs3)cc3ccccc32)c1 do in these assays?
Nrf2 block: -2.3%; A549 viability: 1.8%; mIDH1 inhibitor: 11.4%; Nrf2 ARE act: 0.0%

Results for Cc1cccc(Cc2c(C)nc3nc(SCC(=O)NC4CCCCC4)nn3c2C)c1 ?
Nrf2 block: 17.0%[9.27 µM]; A549 viability: 0.1%; mIDH1 inhibitor: 1.2%; Nrf2 ARE act: -0.6%

Results for CCN(CC(=O)Nc1sc2c(c1C#N)CCCC2)Cc1nc2ccccc2c(=O)[nH]1 ?
Nrf2 block: inconclusive; A549 viability: -12.4%; mIDH1 inhibitor: 0.3%; ELG1 repair inh: 14.6µM*; Nrf2 ARE act: 3.3%

What do the screens show for `CC(C)Oc1ccccc1/C=N/Nc1ccccc1[N+](=O)[O-]`?
Nrf2 block: 15.1%; A549 viability: -1.6%; mIDH1 inhibitor: 1.5%; ELG1 repair inh: 13.1%; Nrf2 ARE act: 10µM*

Results for CCCOc1ccc(C(=O)NNC(=S)NC(=O)c2cc(-c3ccc(Cl)cc3)nc3ccccc23)cc1 ?
Nrf2 block: 4.61µM*; A549 viability: -18.4%; mIDH1 inhibitor: -3.9%; ELG1 repair inh: 9.8%; Nrf2 ARE act: 0.8%

Results for C/C(=N\Nc1ccc([N+](=O)[O-])cc1)c1ccc(N2CCOCC2)cc1 ?
Nrf2 block: -6.3%; A549 viability: -4.7%; mIDH1 inhibitor: 2.1%; ELG1 repair inh: inconclusive; Nrf2 ARE act: 1.8%

Results for O=C(NCCN1CCOCC1)C1(C(F)(F)F)CC(CCCO)CCCO1 (stereo not drawn) ?
Nrf2 block: 12.9%; A549 viability: 0.2%

Results for CCOc1ccccc1-c1nc(CN2CCN(C(=O)c3ccco3)CC2)c(C)o1 ?
Nrf2 block: -0.7%; A549 viability: 4.1%; mIDH1 inhibitor: 3.3%; ELG1 repair inh: 0.1%; Nrf2 ARE act: -0.2%

Results for COc1cc(OC)cc(C(=O)NC2CCN(CC(=O)Nc3cccc4ccccc34)CC2)c1 ?
Nrf2 block: -16.2%; A549 viability: 0.4%; mIDH1 inhibitor: 4.9%; ELG1 repair inh: 11.6µM*; Nrf2 ARE act: 0.4%

How did COc1ccccc1NC(=O)c1cnc(SCC(=O)N2CCCc3ccccc32)n(C)c1=O do in these assays?
A549 viability: -5.8%; mIDH1 inhibitor: -9.1%; Nrf2 ARE act: 22.8%

What do the screens show for `Cc1cc2ccccn2c1C(=O)c1ccc(S(=O)(=O)N(C)C)cc1`?
Nrf2 block: inconclusive; A549 viability: -16.6%; mIDH1 inhibitor: 5.6%; ELG1 repair inh: 16.4µM*; Nrf2 ARE act: -0.1%

How did Cc1cc(C)cc(C(=O)N(Cc2nc(-c3ccc(Cl)cc3)no2)C(C)C)c1 do in these assays?
Nrf2 block: 1.4%; A549 viability: -5.7%; mIDH1 inhibitor: 0.0%; Nrf2 ARE act: -1.0%

What do the screens show for `Cc1oc(-c2ccccc2Cl)nc1CS(=O)CC(=O)NCCCN1CC(C)CC(C)C1` (stereo not drawn)?
Nrf2 block: 1.8%; A549 viability: -6.4%; mIDH1 inhibitor: 18.8%; ELG1 repair inh: -2.6%; Nrf2 ARE act: -0.7%
